# Hits are enriched below; roughly 2.2% of the tested compounds scored in any of these assays.
# CRFR2-BP ag: agonists of human CRF-binding protein/CRF-R2 receptor complex. activation, % at 13.2 µM. HEK293 CRF-R2/CRF-BP, calcium dye fluorescence (FLIPR); percent of saturating CRF peptide response. AID 588473. 350,000 compounds, 0.46% hits;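 active means activation of at least 50%, plus an integration ratio under a set limit after plate pattern correction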;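 further: plate controls were neutral control wells without compound for no effect and CRF at EC100 for full effect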
# RTF Ca sens inh: cardiac RTF calcium desensitization. inhibition, % at 7.15 µM. AID 493244. IANBD-labeled cardiac RTF, Ca2+ fluorescence. 340,000 compounds, 0.12% hits. P19429+P45379;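 active means inhibition above the mean inhibition of all tested compounds plus 3 SD, cut at about 17% in these data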;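 further: assay run at fixed EC70 calcium of 1.6 mM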
# CRFBP-R2 block: CRF-BP/CRF-R2 complex antagonism | HEK293 CRF-R2/CRF-BP, CRF-induced calcium fluorescence | inhibition, % at 11.8 µM | 350,000 compounds, 0.59% hits | AID 588475;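 active means inhibition of the ligand-induced calcium signal above about 50% at the single tested concentration, limit read from the data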
# Myeloid diff 2: promotes myeloid progenitor differentiation; ER-HoxA9 myeloid progenitors, lysozyme-GFP differentiation, flow cytometry; calls only at 10 µM; 360,000 compounds, 1% hits; AID 624256;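 active means normalized GFP-positive differentiation at or above the plate's own cutoff, the solvent-only control mean plus 3 SD; inconclusive means no clear call, values can overlap the other calls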;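 further: cells exposed to compound for four days before flow analysis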
# RTF Ca sens act: cardiac RTF calcium sensitization. AID 493008. activation, % at 7.2 µM. P19429+P45379. IANBD-labeled TnC RTF fluorescence at EC20 calcium; 0% EC20 calcium, 100% full calcium. 340,000 compounds, 0.24% hits;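 active means activation above the mean over all tested compounds plus 3 SD, cut at about 30% in these data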;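 further: rise in fluorescence read as greater calcium sensitivity of cardiac thin filaments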
# An asterisk follows results filed as active; i = inactive; ? = inconclusive; nt = not tested or not shown; + = active, no number.
SMILES,CRFR2-BP ag,RTF Ca sens inh,CRFBP-R2 block,Myeloid diff 2,RTF Ca sens act
CC(=O)Oc1ccc2c(c1)Oc1cc(OC(C)=O)ccc1C21OC(=O)c2ccccc21,368*,i,-341,+,+
COc1ccc(N2CC(C(=O)Nc3nnc(SCC(=O)NCc4ccco4)s3)CC2=O)cc1 (stereo not drawn),0,-4,-9,+,-5
CCCN(CCC)c1ccc(/C=C/c2ccc3cc(OCC)ccc3n2)cc1,34,-16,-23,+,14
CC(=O)NCCc1ccc(C(=O)COC(=O)C2CCCCC2)cc1,1,-3,6,i,-2
Cc1noc(C)c1COc1ccccc1C(=O)NCCc1ccc(F)cc1,1,11,-3,i,-3
COc1ccc(/C=c2\s/c(=C/C(=O)c3ccc(C)cc3)[nH]c2=O)c(OC)c1,123*,-166,-192,+,99*
CCOC(=O)c1[nH]c(C(=O)O)c(OC(=O)CC)c1C,-2,0,1,i,-3
COc1cc(NS(=O)(=O)c2ccc3c(c2)oc(=O)n3C)cc(OC)c1OC,-1,-1,22,+,-1
Cc1ccc(S(=O)(=O)N2CCOCC2)cc1C(=O)NCc1ccccc1CN1CCCC1,1,-2,0,i,-5
COc1c(Br)cc(Br)cc1C(=O)Nc1ccccc1N1CCCC1,-1,-2,7,i,1
CCC(C)NC(=O)c1cn(CC)c2cc(N3CCN(C(=O)c4ccco4)CC3)c(F)cc2c1=O (stereo not drawn),4,5,-22,i,-3
CCn1cnc2cc(NCc3ccc(OC)cc3)ccc21,1,-6,-41,i,-3
Brc1ccc(-c2noc(COc3ccc4c(c3)CCC4)n2)o1,8,-7,25,i,-8
Cc1cccc(NS(=O)(=O)c2cccc(C(=O)NCC(c3ccc(F)cc3)N3CCOCC3)c2)c1 (stereo not drawn),-1,-2,-10,i,-6
O=C(CSCc1ccccc1)NNc1c(F)c(F)cc(F)c1F,-4,0,3,i,-3
C#CCNC(=O)C1=C[C@H](c2ccc3c(c2)OCO3)[C@@H](CCCO)[C@H](OCC)O1,-1,0,81*,i,-3
C[C@]12c3[nH]c4cc(-c5ccco5)ccc4c3CCN1C(=O)[C@@H](CC(=O)NCc1cccc(C(F)(F)F)c1)C[C@@H]2C(=O)N1CCOCC1,-1,-10,-4,i,-2
COc1ccccc1Nc1nc(N)nc(CSC(=S)N2CC(C)CC(C)C2)n1 (stereo not drawn),0,-6,53*,i,6
CC(C)c1nnc(N2C(=O)C(O)=C(C(=O)c3cccs3)C2c2ccccc2)s1 (stereo not drawn),196*,-46,-217,i,25
Cc1cc(C)c(Cn2cnc3ccccc32)c(C)c1,4,11,-31,i,-4
CSc1nsc(/C=C/Nc2ccc(Cl)cc2)c1C#N,7,-7,23,+,0
COc1ccc([C@H]2C(C(=O)O)=C[C@@H](CC3CCCC3)N2S(=O)(=O)c2ccc(C)cc2)cc1OC,1,-5,11,i,-2
Cc1ccc(C(=O)N/N=C/c2ccc([N+](=O)[O-])s2)cc1,2,-18,-4,?,-2
COc1ccc(OC)c(-c2cc(C(=O)O)c3cc4ccccc4cc3n2)c1,3,nt,50*,i,nt
Cc1nc2sc(C(c3ccc(Cl)cc3)N3CCN(CCO)CC3)c(O)n2n1 (stereo not drawn),5,0,-12,i,10
SMILES,CRFR2-BP ag,RTF Ca sens inh,CRFBP-R2 block,Myeloid diff 2,RTF Ca sens act
Cc1cc(N2CCC(C)CC2)c(F)cc1[N+](=O)[O-],-1,7,-7,i,-3
CCS(=O)(=O)N1N=C(c2ccc(NS(C)(=O)=O)cc2)CC1c1ccccc1 (stereo not drawn),-1,3,1,+,5
CCOC(=O)C1=CCN(Cc2ccccc2)CC1,-1,-7,-3,i,5
Cc1ccc(O)c(N=Cc2sc3ccccc3c2Cl)c1,-1,-35,1,i,12
O=S(=O)(Nc1nc2ccccc2s1)c1ccc(Br)s1,0,1,43,+,-1
CC[C@@H]1C(c2ccccc2)=NN(c2ccccc2)[C@H]1C(=O)N1CCOC1=O,5,-8,11,+,-2
Cc1cnc(C(=O)N2CCc3c([nH]c4ccccc34)C2c2ccc(F)cc2)cn1 (stereo not drawn),-1,-7,-27,i,-2
COc1ccccc1N1N=C(c2ccc([N+](=O)[O-])cc2)CC1c1ccccc1 (stereo not drawn),34,-13,-34,+,15
COc1ccccc1NC(=O)c1ccc(NC(=O)CSc2nnnn2C)cc1,-1,4,-15,i,2
COc1ccc(OC)c(S(=O)(=O)ON2C(=O)c3ccccc3C2=O)c1,1,1,5,+,-1
Cn1nc(C(=O)NNC(=O)CCc2ccccc2Cl)c2ccccc2c1=O,-1,-16,25,+,14
CCCN(CCC)CCNC(=O)c1cc2c(-c3ccc(Cl)cc3)nn(C)c2s1,-2,-11,2,?,-3
Cn1c2ccccc2c(=O)c2c(=O)n(C3CCCCCC3)c(C3CCCCC3)nc21,127*,7,-30,i,-3
O=C(CNS(=O)(=O)c1ccccc1)OCC(=O)c1c[nH]c2ccccc12,-2,-16,-14,+,10
CCc1cccc(CC)c1NC(=O)CSc1nnc(CCC(=O)O)c(=O)[nH]1,0,8,3,i,-2
O=c1[nH]c2ccccc2nc1/C=C/c1ccccc1,0,-4,-2,i,16
CN1CCN(Cc2c(O)ccc3cc(-c4ccccn4)c(=O)oc23)CC1,63*,-5,-7,i,8
CCCN1Cc2cccc(C(=O)Nc3ccc(C)cc3)c2C1=O,0,-5,-3,i,10
COc1ccc(CCNc2nc3ccccc3n3nnnc23)cc1OC,7,-15,-8,i,7
CN1CCc2c(sc3c2C(=O)NC(c2cccs2)N3)C1 (stereo not drawn),58*,-36,-42,i,16
O=c1[nH]c2ccccc2nc1/C=C/c1ccc(O)cc1,104*,-12,-152,+,0
COc1cccc(NC(=O)COC(=O)c2ccccc2C(=O)N2CCN(c3ccccc3)CC2)c1,0,2,69*,i,-1
c1nnc(NCNc2nncs2)s1,60*,nt,-6,i,nt
CCc1ccc(NC(=O)c2nc(S(=O)(=O)Cc3ccccc3)ncc2Cl)cc1,nt,-14,nt,?,3
Oc1ccc(Br)cc1C=Nc1ccc2c3c(cccc13)CC2,5,-22,-38,+,-3
CC(C)CSC1=NSC2=NC(=O)/C(=C\c3cccs3)C(=N)N12,70*,-4,75*,i,-2
Cc1ccc(N2C(=O)C3C4C=CC(CC4)C3C2=O)cc1[N+](=O)[O-] (stereo not drawn),2,-1,73*,i,-5
CC(=O)NCC(=O)OCC(=O)c1ccccc1,3,-1,20,+,1

# Compound activity (PubChem BioAssay)
